Laboratory results taken from PubChem BioAssay (EPA / NIEHS).
More than one record can exist for a structure, and the calls need not agree. Activity calls are given as the source filed them. Rule for the calls: active = hit-call score of the fitted dose curve at least 0.9, where 1 is the maximum; inactive = score below 0.9.

Legend:
[1] = ATG_CRE_CIS: Attagene CIS-FACTORIAL HepG2 Assay for human cAMP Responsive Element (CRE) binding protein 3 (AID 2282926); conditions: HepG2 CRE cis-reporter, Attagene multiplexed mRNA; actives raise or lower the signal
Outline: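 Endogenous CRE-binding activity in HepG2 is reported through a cis-regulated transfected reporter. Following a day of exposure, mRNA levels are determined by reverse transcription PCR and fluorescent fragment analysis; fits run in both directions versus DMSO.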

[2] = ATG_CMV_CIS: Attagene CIS-FACTORIAL HepG2 Assay for human CMV (Internal Marker) (AID 2282928); conditions: HepG2 CMV promoter reporter, transcription factor profiling; actives raise or lower the signal;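 note: endpoint acts as a background internal control marker rather than a target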
Outline: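 CMV internal-marker background readout in transiently transfected HepG2 cells bearing cis-regulated reporter units. Reporter mRNA is measured 24 h after dosing by RT-PCR and capillary electrophoresis, with bidirectional fitting against DMSO.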

[3] = ATG_DR4_LXR_CIS: Attagene CIS-FACTORIAL HepG2 Assay for human Liver X Receptor (LXR), DR4 submotif (AID 2282929); conditions: HepG2 Attagene DR4 cis-reporter, mRNA transcription; actives raise or lower the signal
Outline: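 After transient transfection with multiplexed cis-promoter reporter units, HepG2 cells received test chemicals for 24 h. Reporter mRNA induction, detected by fluorescence after RT-PCR and capillary electrophoresis, was scored relative to DMSO.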

[4] = molecular target: Aryl hydrocarbon receptor (Homo sapiens) (UniProt P35869); experiment: ATG_Ahr_CIS: Attagene CIS-FACTORIAL HepG2 Assay for human Aryl Hydrocarbon Receptor (Ahr) (AID 2282930); conditions: HepG2 AhR cis-factorial reporter transcription; actives raise or lower the signal
Outline: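 Endogenous factor activity is tracked through cis-promoter reporter units transfected into HepG2 cells. Transcript levels at 24 h are read by fluorescent RT-PCR and capillary electrophoresis, with activity in either direction scored relative to DMSO.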

[5] = ATG_AP_1_CIS: Attagene CIS-FACTORIAL HepG2 Assay for human Activator Protein 1 (AP-1) (AID 2282931); conditions: HepG2 Attagene cis-factorial AP-1 reporter mRNA; actives raise or lower the signal
Outline: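 After 24 h incubation with test chemical, RNA from transfected HepG2 cells was reverse-transcribed, amplified, fluorescently labelled and digested before capillary electrophoresis. Reporters were driven by cis-regulatory promoters; activity fitted bidirectionally versus DMSO.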

[6] = ATG_AP_2_CIS: Attagene CIS-FACTORIAL HepG2 Assay for human Activator Protein 2 (AP-2) (AID 2282932); conditions: HepG2 AP-2 cis-reporter, Attagene transcription factor profiling; actives raise or lower the signal
Outline: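 HepG2 cells transiently transfected with cis-element reporter units and exposed for 24 h. Reporter mRNA measured by RT-PCR, FAM labelling, HpaI digestion and capillary electrophoresis. Changes in either direction fitted relative to DMSO.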

[7] = ATG_BRE_CIS: Attagene CIS-FACTORIAL HepG2 Assay for human Bone Morphogenetic Protein (BMP) Response Element (BRE) (AID 2282933); conditions: HepG2 BMP response element reporter, Attagene transcription factor profiling; actives raise or lower the signal
Outline: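 Endogenous transcription factor activity at a BMP response element was monitored in transfected HepG2 cells 24 h after dosing. Fluorescent RT-PCR products were resolved by capillary electrophoresis, and activity was fitted in both directions versus DMSO.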

[8] = molecular target: Retinoic acid receptor alpha (Homo sapiens) (UniProt P10276); experiment: ATG_DR5_RAR_CIS: Attagene CIS-FACTORIAL HepG2 Assay for human Retinoic Acid Receptor Alpha (RARE), DR5 submotif (AID 2282934); conditions: HepG2 Attagene cis-factorial RARE DR5 reporter, mRNA; actives raise or lower the signal;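 for AC50: reporter responds to endogenous RAR alpha beta and gamma in HepG2 not RARA alone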
Outline: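 After 24 h of chemical exposure, transiently transfected HepG2 cells were lysed for total RNA; the DR5-regulated reporter transcript was quantified via RT-PCR and capillary electrophoresis, with activity fitted bidirectionally against DMSO.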

[9] = molecular target: Transcription factor E2F1 (Homo sapiens) (UniProt Q01094); experiment: ATG_E2F_CIS: Attagene CIS-FACTORIAL HepG2 Assay for human E2F Transcription Factor 1 (AID 2282935); conditions: HepG2 Attagene cis-reporter, E2F reporter RNA transcripts; actives raise or lower the signal
Outline: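 Endogenous E2F1 activity read through cis-promoter reporter units transfected into HepG2. After 24 h compound treatment, reporter mRNA measured by RT-PCR, HpaI digestion and capillary electrophoresis. Bidirectional fit versus DMSO.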

[10] = ATG_E_Box_CIS: Attagene CIS-FACTORIAL HepG2 Assay for human Enhancer Box (E-box) (AID 2282936); conditions: HepG2 E-box cis-reporter transcription, actives raise or lower the signal
Outline: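 HepG2 cells transiently transfected with multiplexed cis-element reporter units, dosed 24 h; reporter mRNA quantified by RT-PCR, 6-FAM labelling, HpaI digestion and capillary electrophoresis. E-box (USF1) signal fitted bidirectionally vs DMSO.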

[11] = ATG_M_61_CIS: Attagene CIS-FACTORIAL HepG2 Assay for M61 Transcription Factor (Internal Marker) (AID 2282937); conditions: HepG2 Attagene CIS-FACTORIAL M61 internal marker reporter; actives raise or lower the signal
Outline: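 Using transiently transfected HepG2 liver cells, reporter transcript levels were assessed 24 h post-dosing by RT-PCR and capillary electrophoresis. Changes in either direction were fitted relative to DMSO controls.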

[12] = ATG_EGR_CIS: Attagene CIS-FACTORIAL HepG2 Assay for human Early Growth Response 1 (EGR1) (AID 2282938); conditions: HepG2 Attagene CIS-FACTORIAL EGR reporter mRNA; actives raise or lower the signal
Outline: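 Fluorescent capillary-electrophoresis signal of reporter cDNA fragments serves as read-out. HepG2 cells bear transiently transfected cis-promoter reporter units and are exposed 24 h; gain- or loss-of-signal is fitted against DMSO.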

[13] = ATG_M_19_CIS: Attagene CIS-FACTORIAL HepG2 Assay for M19 Transcription Factor (Internal Marker) (AID 2282939); conditions: HepG2 Attagene CIS-FACTORIAL M19 internal marker reporter; actives raise or lower the signal
Outline: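 Background-control endpoint from a multiplexed HepG2 reporter panel. Cells carrying cis-regulated reporter constructs are treated 24 h, then reporter transcripts are amplified, fluorescently labelled and sized by capillary electrophoresis. DMSO defines baseline.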

[14] = ATG_ERE_CIS: Attagene CIS-FACTORIAL HepG2 Assay for Estrogen Response Element (ERE) (AID 2282940); conditions: HepG2 ERE cis-reporter, Attagene RNA transcript; actives raise or lower the signal
Outline: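 Cells used were human hepatoma HepG2, transfected with multiple reporter transcription units under cis-regulatory promoters. Reporter mRNA, read 24 h post-dosing via fluorescent RT-PCR products on capillary electrophoresis, was fitted bidirectionally relative to DMSO.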

[15] = ATG_Ets_CIS: Attagene CIS-FACTORIAL HepG2 Assay for human Erythroblast Transformation Specific (ETS) (AID 2282941); conditions: HepG2 ETS cis-reporter transcription, actives raise or lower the signal
Outline: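 HepG2 cells transfected with multiple cis-regulated reporter units measuring endogenous ETS-driven transcription, 24 h after dosing. Reporter mRNA quantified by RT-PCR with capillary electrophoresis; bidirectional fit relative to DMSO.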

[16] = molecular target: Hepatocyte nuclear factor 3-beta (Homo sapiens) (UniProt Q9Y261); experiment: ATG_FoxA2_CIS: Attagene CIS-FACTORIAL HepG2 Assay for human Forkhead box A2 (FOXA2) (AID 2282942); conditions: HepG2 cis-reporter transcription factor activity, 24 h; actives raise or lower the signal
Outline: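 Fluorescence signal of reporter cDNA fragments, separated by capillary electrophoresis, reflects endogenous transcription factor activity in transfected HepG2 after 24 h. Both increases and decreases fitted against DMSO.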

[17] = ATG_FoxO_CIS: Attagene CIS-FACTORIAL HepG2 Assay for human Forkhead box O (FoxO) (AID 2282943); conditions: HepG2 Attagene cis-reporter, FoxO element, mRNA; actives raise or lower the signal
Outline: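 Transfected HepG2 reporter cells exposed to test chemical for 24 h; reporter RNA measured by reverse transcription, PCR and fluorescent capillary electrophoresis; curves fitted for increases and decreases against DMSO.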

[18] = ATG_GATA_CIS: Attagene CIS-FACTORIAL HepG2 Assay for human GATA Binding Protein (AID 2282944); conditions: HepG2 GATA cis-element reporter, Attagene multiplex mRNA; actives raise or lower the signal
Outline: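 Endogenous transcription factor activity was captured through cis-promoter-driven reporters in transfected HepG2 cells. After 24 h exposure, reporter transcripts were quantified by RT-PCR with fluorescent capillary electrophoresis, and responses fitted both directions against DMSO.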

Measured: AC50

Chain of Retinoic acid receptor alpha (Homo sapiens) (P10276 whole entry, looked up): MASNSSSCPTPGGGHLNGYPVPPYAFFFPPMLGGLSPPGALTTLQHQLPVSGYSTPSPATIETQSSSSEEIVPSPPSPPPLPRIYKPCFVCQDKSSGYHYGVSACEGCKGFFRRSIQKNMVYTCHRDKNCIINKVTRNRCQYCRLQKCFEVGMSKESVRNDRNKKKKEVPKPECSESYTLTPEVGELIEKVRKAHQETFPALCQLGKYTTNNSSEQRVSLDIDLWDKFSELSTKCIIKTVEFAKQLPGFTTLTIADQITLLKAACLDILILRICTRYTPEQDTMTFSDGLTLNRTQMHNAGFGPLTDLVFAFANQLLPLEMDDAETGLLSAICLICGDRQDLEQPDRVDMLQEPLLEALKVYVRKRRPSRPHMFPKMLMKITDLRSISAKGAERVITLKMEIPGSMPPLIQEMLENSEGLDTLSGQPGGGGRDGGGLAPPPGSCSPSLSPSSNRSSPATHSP
Chain of Aryl hydrocarbon receptor (Homo sapiens) (P35869 whole entry, looked up): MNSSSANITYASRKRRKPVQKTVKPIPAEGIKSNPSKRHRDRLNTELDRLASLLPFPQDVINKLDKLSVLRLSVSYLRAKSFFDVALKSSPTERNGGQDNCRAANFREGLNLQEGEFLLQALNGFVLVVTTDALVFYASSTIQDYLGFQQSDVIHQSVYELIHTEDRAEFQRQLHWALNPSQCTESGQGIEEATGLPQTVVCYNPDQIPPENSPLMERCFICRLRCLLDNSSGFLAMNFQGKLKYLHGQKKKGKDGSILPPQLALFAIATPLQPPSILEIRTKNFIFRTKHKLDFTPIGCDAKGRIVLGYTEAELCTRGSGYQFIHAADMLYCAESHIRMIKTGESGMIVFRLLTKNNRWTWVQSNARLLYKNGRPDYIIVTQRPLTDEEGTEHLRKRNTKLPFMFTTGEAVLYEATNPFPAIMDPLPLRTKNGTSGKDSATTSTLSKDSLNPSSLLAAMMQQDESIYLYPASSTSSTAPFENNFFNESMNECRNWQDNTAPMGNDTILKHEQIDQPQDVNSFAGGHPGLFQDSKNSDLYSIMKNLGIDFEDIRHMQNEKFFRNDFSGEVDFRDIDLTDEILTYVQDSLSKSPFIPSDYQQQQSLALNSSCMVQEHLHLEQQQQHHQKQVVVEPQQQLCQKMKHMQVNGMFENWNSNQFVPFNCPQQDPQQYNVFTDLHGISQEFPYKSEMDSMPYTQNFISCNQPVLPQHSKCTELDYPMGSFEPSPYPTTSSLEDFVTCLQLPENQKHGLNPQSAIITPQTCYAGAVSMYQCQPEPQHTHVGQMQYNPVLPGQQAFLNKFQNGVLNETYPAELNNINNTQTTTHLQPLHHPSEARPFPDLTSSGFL
Chain of Hepatocyte nuclear factor 3-beta (Homo sapiens) (Q9Y261 whole entry, looked up, the tested form may be a part): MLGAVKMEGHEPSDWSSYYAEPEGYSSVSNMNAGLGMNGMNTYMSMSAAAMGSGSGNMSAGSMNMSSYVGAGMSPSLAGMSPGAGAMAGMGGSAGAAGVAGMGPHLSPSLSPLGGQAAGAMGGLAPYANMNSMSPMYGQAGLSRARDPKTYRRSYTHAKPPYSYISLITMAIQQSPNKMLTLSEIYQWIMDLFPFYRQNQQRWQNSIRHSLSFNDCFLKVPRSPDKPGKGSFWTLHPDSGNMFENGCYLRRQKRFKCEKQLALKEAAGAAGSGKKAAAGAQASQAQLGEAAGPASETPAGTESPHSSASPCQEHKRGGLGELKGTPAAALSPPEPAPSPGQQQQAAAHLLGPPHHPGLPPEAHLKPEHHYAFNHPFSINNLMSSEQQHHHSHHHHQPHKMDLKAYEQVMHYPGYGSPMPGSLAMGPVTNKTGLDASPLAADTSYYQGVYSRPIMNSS
Chain of Transcription factor E2F1 (Homo sapiens) (Q01094 whole entry, looked up): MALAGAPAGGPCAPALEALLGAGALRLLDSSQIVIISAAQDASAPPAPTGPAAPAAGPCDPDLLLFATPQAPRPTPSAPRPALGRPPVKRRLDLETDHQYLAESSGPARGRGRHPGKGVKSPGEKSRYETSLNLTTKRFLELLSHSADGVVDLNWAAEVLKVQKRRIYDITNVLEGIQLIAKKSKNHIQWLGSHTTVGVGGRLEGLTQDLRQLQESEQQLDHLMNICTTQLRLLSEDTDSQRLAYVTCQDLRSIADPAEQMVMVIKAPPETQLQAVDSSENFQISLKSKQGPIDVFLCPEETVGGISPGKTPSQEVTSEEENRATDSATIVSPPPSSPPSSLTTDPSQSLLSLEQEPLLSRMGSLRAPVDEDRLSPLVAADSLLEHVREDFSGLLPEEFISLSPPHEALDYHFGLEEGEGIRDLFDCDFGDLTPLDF

CCc1nn(C)c(C(=O)NCc2ccc(C(C)(C)C)cc2)c1Cl
active: [1] 378 nM | [2] 171 nM | [5] 117 nM | [7] 578 nM | [8] 425 nM
inactive: [3] | [4] | [6] | [9] | [10] | [11] | [12] | [13] | [14] | [15] | [16] | [17] | [18]

COC(=O)N(OC)c1ccccc1COc1ccn(-c2ccc(Cl)cc2)n1
inactive: [4] | [5] | [6] | [9] | [10] | [11] | [12] | [13] | [14] | [16] | [17] | [18]
active: [1] 532 nM | [2] 457 nM | [3] 2770 nM | [7] 743 nM | [8] 640 nM | [15] 1470 nM

C=CC1(C)OC(=O)N(c2cc(Cl)cc(Cl)c2)C1=O (stereo not given)
inactive: [1] | [2] | [3] | [4] | [5] | [6] | [7] | [9] | [10] | [11] | [12] | [13] | [14] | [15] | [16] | [17] | [18]

CC(C)C1(C)N=C(c2nc3ccccc3cc2C(=O)O)NC1=O (stereo not given)
inactive: [1] | [2] | [3] | [4] | [5] | [6] | [7] | [8] | [9] | [10] | [11] | [12] | [13] | [14] | [15] | [16] | [17] | [18]

N#CC(CCc1ccc(Cl)cc1)(Cn1cncn1)c1ccccc1 (stereo not given)
inactive: [1] | [2] | [3] | [4] | [6] | [7] | [8] | [9] | [10] | [11] | [12] | [13] | [14] | [15] | [16] | [17] | [18]
active: [5] 26700 nM

CCCC1COC(Cn2cncn2)(c2ccc(Cl)cc2Cl)O1 (stereo not given)
active: [2] 50000 nM | [4] 25000 nM | [5] 50000 nM | [7] 29700 nM | [8] 6970 nM | [9] 85100 nM | [14] 1710 nM | [15] 58000 nM
inactive: [1] | [2] | [3] | [4] | [5] | [6] | [7] | [8] | [9] | [10] | [11] | [12] | [13] | [14] | [15] | [16] | [17] | [18]
